From PubChem BioAssay AID1159580 (chemical genetic matrix, 2015)
Hit rate of the full screen: of about 5,500 compounds, about 2,000 (36%) were called active. Inconclusive results (about 18%) are left out. Rule as the data show it: active = normalized growth mostly below about 0.91 (no sharp cut-off); inconclusive = no clear call, values can overlap the other calls; inactive = mostly above about 0.92. Some of the results follow.

Assay: chemical genetic growth profiling, strain panel (AID 1159580);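 also: tested at 20 µM; growth read once vehicle control cultures reached saturation at 30 °C; 1 = growth at the plate median or of vehicle wells; lower values mean less growth of the strain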
Conditions: S. cerevisiae deletion strains, growth OD

Measured: normalized growth

C#CCCCCCCCCCCCC(=O)CC(O)COC(C)=O (centres undefined)
active: locus YAL013W, strain DEP1, hits give low values 0.909 | locus YCL029C, strain bik1, hits give low values 0.901 | locus YDL035C, strain GPR1, hits give low values 0.8 | locus YDL074C, strain BRE1, hits give low values 0.622 | locus YDL101C, strain DUN1, hits give low values 0.84 | locus YDL134C, strain PPH21, hits give low values 0.807 | locus YDL192W, strain arf1, hits give low values 0.912 | locus YDR101C, strain arx1, hits give low values 0.881 | locus YDR162C, strain NBP2, hits give low values 0.642 | locus YDR318W, strain mcm21, hits give low values 0.819 | locus YDR392W, strain spt3, hits give low values 0.476 | locus YDR502C, strain sam2, hits give low values 0.799 | locus YEL061C, strain CIN8, hits give low values 0.855 | locus YER155C, strain BEM2, hits give low values 0.585 | locus YER167W, strain BCK2, hits give low values 0.807 | locus YGL078C, strain dbp3, hits give low values 0.916 | locus YGL086W, strain mad1, hits give low values 0.867 | locus YGL248W, strain PDE1, hits give low values 0.788 | locus YGR078C, strain PAC10, hits give low values 0.708 | locus YGR135W, strain pre9, hits give low values 0.739 | locus YGR229C, strain SMI1, hits give low values 0.651 | locus YGR252W, strain gcn5, hits give low values 0.705 | locus YHR030C, strain SLT2, hits give low values 0.911 | locus YHR079C, strain IRE1 (second series), hits give low values 0.816 | locus YHR129C, strain ARP1, hits give low values 0.837 | locus YIL066C, strain RNR3, hits give low values 0.722 | locus YJL095W, strain BCK1, hits give low values 0.665 | locus YJL129C, strain trk1, hits give low values 0.843 | locus YJL134W, strain LCB3, hits give low values 0.892 | locus YJL187C, strain SWE1 (second series), hits give low values 0.839
inactive: locus YAL021C, strain ccr4, hits give low values 0.964 | locus YAL026C, strain drs2, hits give low values 0.982 | locus YAL030W, strain snc1, hits give low values 0.983 | locus YBL061C, strain skt5, hits give low values 0.977 | locus YBR009C, strain hhf1, hits give low values 0.991 | locus YBR021W, strain FUR4, hits give low values 0.91 | locus YBR023C, strain chs3, hits give low values 0.978 | locus YBR171W, strain sec66, hits give low values 0.963 | locus YBR229C, strain ROT2, hits give low values 0.953 | locus YBR231C, strain swc5, hits give low values 0.977 | locus YBR279W, strain paf1, hits give low values 0.986 | locus YCL011C, strain gbp2, hits give low values 0.936 | locus YCL016C, strain dcc1, hits give low values 0.984 | locus YCL061C, strain MRC1, hits give low values 0.999 | locus YCL069W, strain vba3, hits give low values 0.975 | locus YCR088W, strain abp1, hits give low values 0.974 | locus YDL005C, strain med2, hits give low values 0.967 | locus YDL040C, strain nat1, hits give low values 0.99 | locus YDL185W, strain tfp1, hits give low values 0.959 | locus YDR001C, strain nth1, hits give low values 0.991 | locus YDR069C, strain doa4, hits give low values 0.966 | locus YDR137W, strain rgp1, hits give low values 0.854 | locus YDR150W, strain NUM1, hits give low values 0.964 | locus YDR159W, strain sac3, hits give low values 0.989 | locus YDR195W, strain ref2 1.04 | locus YDR297W, strain sur2, hits give low values 0.979 | locus YDR334W, strain swr1, hits give low values 0.98 | locus YDR335W, strain msn5, hits give low values 0.973 | locus YDR388W, hits give low values 0.975 | locus YEL003W, strain gim4, hits give low values 0.951 | locus YEL037C, strain rad23, hits give low values 0.979 | locus YEL061C, strain CIN8 (second series), hits give low values 0.98 | locus YER015W, strain faa2, hits give low values 0.991 | locus YER016W, strain bim1, hits give low values 0.99 | locus YER110C, hits give low values 0.967 | locus YER111C, strain swi4, hits give low values 0.964 | locus YER155C, strain BEM2 (second series), hits give low values 0.9 | locus YFR010W, strain ubp6, hits give low values 0.974 | locus YGL167C, strain pmr1, hits give low values 0.991 | locus YGL173C, strain kem1, hits give low values 0.979 | locus YGL227W, strain vid30, hits give low values 0.974 | locus YGL240W, strain doc1, hits give low values 0.969 | locus YGL253W, strain hxk2, hits give low values 0.981 | locus YHR013C, strain ard1, hits give low values 0.849 | locus YHR027C, strain rpn1, hits give low values 0.989 | locus YHR094C, strain hxt1, hits give low values 0.961 | locus YHR142W, strain chs7, hits give low values 0.884 | locus YHR200W, strain rpn10, hits give low values 0.977 | locus YIL073C, strain SPO22, hits give low values 0.739 | locus YIL125W, strain kgd1, hits give low values 0.97 | locus YIR030C, strain dcg1, hits give low values 0.945 | locus YJL092W, strain hpr5, hits give low values 0.965 | locus YJL095W, strain BCK1 (second series), hits give low values 0.985 | locus YJL115W, strain asf1, hits give low values 0.991 | locus YJL154C, strain vps35, hits give low values 0.984 | locus YJL164C, strain tpk1, hits give low values 0.945 | locus YJL166W, strain qcr8, hits give low values 0.909 | locus YJL168C, strain set2, hits give low values 0.979 | locus YJL187C, strain SWE1, hits give low values 0.978
